Compounds with a hit are over-represented: about 6.5% of the library has one in this group of screens.
HCMV antiviral: qHTS Assay for inhibitors of the human cytomegalovirus (HCMV) | HFF cells, HCMV-luciferase reporter, 72 h; stronger effect = lower value | activity change, negative = inhibition, % at 57.5 µM | 410,000 tested, 4.5% active; in the data active = activity change below about -60%; inconclusive = no clear call, values can overlap the other calls; inactive = above about -39%
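Screen run at 2 compound doses on HFFs infected with reporter HCMV, MOI 1 PFU/cell. Luciferase activity from cell lysates at 72 h post infection gave inhibition relative to buffer-only and Salinomycin wells.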
FMDV inh: High Throughput Screening for Foot and Mouth Disease Virus Antivirals | FMDV antiviral cell-based qHTS | Potency, µM (top dose mostly 57.9 µM), for the others: top-dose activity change, negative = inhibition, hits mostly inhibitors | 410,000 tested, 1.2% active; calls by dose curve; tested in HEK293T cells; note: read-out not given here; potency is the fitted concentration of half-maximal effect; nearly all actives have a fitted effect of over 45% in size
MARV entry inh: qHTS for inhibitors of binding or entry into cells for Marburg Virus; Marburg virus pseudotyped entry inhibition, cell reporter; Potency, µM (series often up to 37.8 µM), for the others: top-dose activity change, negative = inhibition, actives largely listed as inhibitors; 300,000 tested, 1.8% active; AID 540276, 2011; calls by dose curve; tested in HEK293 cells; note: potency is the fitted concentration of half-maximal effect
VACV mCherry inh: qHTS for Stage-Specific Inhibitors of Vaccinia Orthopoxvirus: mCherry Reporter Primary qHTS; Vaccinia virus mCherry reporter infection, fluorescence; Potency, µM (titrated, usually from 36.5 µM), without a hit: top-dose activity change, negative = inhibition, usual class: inhibitors; 310,000 tested, 0.63% active; AID 720579, 2013; calls by dose curve; tested in A549 cells; note: potency is the fitted concentration of half-maximal effect; nearly all actives have a fitted effect of over 35% in size
Vaccinia Venus: qHTS for Stage-Specific Inhibitors of Vaccinia Orthopoxvirus: Venus Reporter Primary qHTS. 330,000 tested, 0.46% active. Vaccinia virus Venus reporter expression, fluorescence. Potency, µM (top dose mostly 36.5 µM), without a hit: top-dose activity change, negative = inhibition, most hits filed as inhibitors; calls by dose curve; tested in A549 cells; note: potency is the fitted concentration of half-maximal effect; nearly all actives have a fitted effect of over 30% in size
LASV entry inh: qHTS for Inhibitors of binding or entry into cells for Lassa Virus; Lassa virus pseudotype entry inhibition, cell reporter; Potency, µM (doses to about 37.9 µM), without a hit: at the top dose activity change, negative = inhibition, actives largely listed as inhibitors; 300,000 tested, 1.2% active; calls by dose curve; tested in HEK293 cells; note: potency is the fitted concentration of half-maximal effect; nearly all actives have a fitted effect of over 50% in size
* marks the source's active call; other numbers are inactive results; i = inactive; ? = inconclusive; . = not tested or not shown; + = active, no number; [ ] = dose if it differs, or a comment. % is set by controls: 0 for no effect and ±100 for the full control effect.

SMILES	HCMV antiviral	FMDV inh	MARV entry inh	VACV mCherry inh	Vaccinia Venus	LASV entry inh
CC1CCCCN1C(=O)c1ccc2c(c1)N(Cc1cccc(Cl)c1)C(=O)c1ccccc1S2=O (stereo unspecified)	-68*	6%	.	-1%	-13%	-11%[46.1 µM]
O=S(=O)(NC1CCCCC1N1CCN(c2ccc(F)cc2)CC1)c1ccccc1 (stereo unspecified)	+	?	.	.	.	.
CCN1CCCC1CNC(=O)c1cnn(-c2nccc(-c3cc4ccccc4o3)n2)c1C1CC1 (stereo unspecified)	.	-11%	.	-23%	-23%	.
CCOc1ccc(C2=CS/C(=C(\C#N)c3nnc4n3CCCCC4)N2CC)cc1	-63*	?	?	?	-22%	?
Cn1nc(C(=O)NC2CCC(O)CC2)c2ccccc2c1=O (stereo unspecified)	-65*	-17%	.	.	.	.
N#CC1=C(N)NC(SCc2ccc(F)cc2)=C(C#N)C12CCCCC2	-26	-24%	7.9µM*	.	?	?
CCCCCn1cc2c(c1-c1ccccc1Br)c(=O)n(C)c(=O)n2C	-3	0%	3%[46.1 µM]	-9%	-6%	-4%[46.1 µM]
COc1cc2nc(NC(=O)c3ccc(S(=O)(=O)N4CCc5ccccc54)cc3)sc2cc1OC	-72*	?	.	-27%	-18%	-24%[46.1 µM]
COc1cccc(CNc2ncnc3onc(-c4ccc(F)cc4)c23)c1	-16	-23%	.	-12%	-14%	4%[46.1 µM]
Cc1cc(C)c(S(=O)(=O)Nc2ccc(-c3ccc(N4CCCCC4)nn3)cc2)cc1C	-32	47%	.	-9%	-8%	?
CCOc1ccc(N(CC(=O)Nc2cccc(Cl)c2)S(=O)(=O)c2c(C)noc2C)cc1	1	?	-4%	-16%	-27%	.
O=c1c2ccccc2nnn1CSc1nnc(COc2ccc(Cl)cc2)n1Cc1ccco1	-60*	0%	-1%	.	.	-21%
CCOc1ccc(-c2cc(N)n(S(=O)(=O)c3ccc(OC)c(OC)c3)n2)cc1	-60*	-18%	1%	i	-15%	.
Cn1ccc(C(=O)NCC2CCC3(CCN(Cc4ccc(F)cc4F)CC3)O2)n1 (stereo unspecified)	.	?	.	i	-11%	.
CCCCCCCCCC[n+]1cccc(Br)c1	.	.	.	-21%	?	.
CCc1ccc(C2c3[nH]c4ccccc4c3CCN2C(=O)c2ccc(=O)n(C)n2)cc1 (stereo unspecified)	36	-18%	11µM*	-10%	-16%	?
COCC1CCCN(Cc2ccc3c(c2)CN(C(=O)c2sc(C)nc2C)CCO3)C1 (stereo unspecified)	.	-2%	.	0%	9%	.
CC1CCCN(C(=O)c2ccc(CNc3c(N4CCCCC4)c(=O)c3=O)cc2)C1 (stereo unspecified)	-30	-22%	.	8%	-7%	.
CCc1ccc(C2c3[nH]c4ccccc4c3CCN2C(=O)CNC(N)=O)cc1 (stereo unspecified)	11	?	-18%	-7%	-7%	-23%
CCCNc1c(NS(=O)(=O)c2ccc(C)c(C)c2)c(=O)oc2ccccc12	-18	10%	.	.	.	.
CCOC(=O)c1ccc(N2C(=O)c3[nH]nc(-c4ccc(OC)cc4)c3C2c2cccc(O)c2)cc1 (stereo unspecified)	-107*	32µM*	?	?	-25%	?
COc1ccc(CC2(C)OC(c3ccc(C)c([N+](=O)[O-])c3)=NN2C(C)=O)cc1 (stereo unspecified)	-9	?	?	-22%	-16%	0.79µM*
CCCSc1nnc(NC(=O)Nc2ccc(F)cc2)s1	-104*	-25%	?	.	7.9µM*	?
Cn1c(-c2cccc(C(F)(F)F)c2)cc2cnc(Nc3ccc(Oc4ccccc4)cc3)cc21	-15	.	.	.	.	.
COC(=O)c1cc(NC(=O)C(C)c2ccc(CC(C)C)cc2)ccc1O (stereo unspecified)	-79*	-5%	?	?	-8%	?
SMILES	HCMV antiviral	FMDV inh	MARV entry inh	VACV mCherry inh	Vaccinia Venus	LASV entry inh
CC(Oc1ccc(Br)cc1)C(=O)Nc1cc(Cl)ccc1N1CCN(C)CC1 (stereo unspecified)	-4	-10%	8.9µM*	-15%	-11%	?
O=C(CSC1=Nc2ccccc2C2=NC(Cc3ccccc3)C(=O)N12)Nc1cccc(Cl)c1 (stereo unspecified)	-72*	-24%	.	?	-22%	?
CC(=O)Nc1nonc1-c1nnc(SCC(=O)Nc2cccc(C)c2C)n1-c1ccccc1	31	-17%	-10%[46.1 µM]	-6%	-4%	-8%[46.1 µM]
O=C(Nc1ccc2c(c1)OCCO2)c1ccc(Br)s1	-5	?	7.9µM*	-18%	-21%	5.6µM*
COc1ccccc1CCNCc1cc2cccc(C)c2nc1-c1cccs1	.	-2%	.	-9%	-3%	.
Cc1cc(-n2c(C)cc(C(=O)COc3ccc4ccc(=O)oc4c3)c2C)no1	?	-29%	?	0%	2%	-18%
Cc1onc(-c2ccccc2Cl)c1C(=O)Oc1cc(N)n(S(=O)(=O)c2ccc(F)cc2)n1	31	32µM*	?	?	-26%	-20%
Cc1cc(C(=O)COC(=O)Cc2n[nH]c(=O)c3ccccc23)c(C)n1-c1cccc(C(F)(F)F)c1	-16	?	11µM*	-30%	-16%	?
COc1cc(OC)c(NC(=O)CN2C(=O)CCn3nc(-c4cccn4C)cc32)cc1Cl	-4	5%	.	-17%	-11%	16%[46.1 µM]
O=C(Nc1nnc(CCc2ccccc2)s1)C1CCN(C(=O)c2ccco2)CC1	.	.	.	-14%	-9%	.
COc1ccc(S(=O)(=O)N2CCOC2CNC(=O)C(=O)NCCc2ccc(OC)c(OC)c2)cc1 (stereo unspecified)	-68*	?	?	i	-19%	?
FC(F)Oc1ccc(COc2ccc3c(-c4ccccn4)noc3n2)cc1	12	.	.	.	.	.
COc1ccc(N2CCC(CNC(=S)Nc3c(C)cc(C)cc3C)C2)cc1 (stereo unspecified)	-70*	0%	.	.	.	.
Cc1cc(C)cc(C(=O)N2CC(=O)Nc3ccc(C)cc3C2c2ccccc2)c1 (stereo unspecified)	39	20%	.	-29%	-27%	?
COc1ccc(OC)c(NC(=O)c2cc(-c3cc(C)ccc3O)n[nH]2)c1	-2	17%	?	10µM*	11µM*	?
CC(=O)Nc1ccc(S(=O)(=O)Nc2cccc(-c3ccc(N4CCC(C)CC4)nn3)c2)cc1	47	?	.	-26%	-26%	11µM*
CC(=O)NC(Cc1c(F)c(F)c(F)c(F)c1F)C(=O)NCC(N)C(=O)c1ccccc1 (stereo unspecified)	.	.	.	-2%	-14%	.
CN(C)S(=O)(=O)c1ccc(Cl)c(NC(=O)CN2CCN(Cc3ccc4c(c3)OCO4)CC2)c1	-60*	?	.	.	.	.
COc1cc(/C=C(\C#N)C(=O)NC2CCCCC2C)ccc1OS(=O)(=O)c1ccc(C)cc1 (stereo unspecified)	-35	25µM*	-4%	-10%	0%	?
Cc1cccc2c1-c1sc(C(=O)Nc3cccnc3)cc1CO2	?	22%	.	.	.	.
COCCn1c(C)cc(C(=O)COC(=O)c2ccc[nH]c2=O)c1C	-65*	?	?	-12%	1%	?
Clc1ccc(-n2cccc2CN2CCc3nnc(Cc4ccccc4)n3CC2)nc1	.	-13%	.	i	-11%	.
CCOc1ccc(-n2nc3ccc(N)cc3n2)cc1	-93*	?	.	.	.	.
Cc1cc(Cl)ccc1OCc1n[nH]c(=S)n1C1CCCCC1	4	?	23µM*	.	.	?
CSc1nc(C(=O)NCc2nc(-c3cccc(NC(=O)c4ccccn4)c3)oc2C)cs1	.	14%	.	-13%	-2%	.
COc1ccc(CNC(=O)c2cccc3c(-c4cccnc4)coc23)cc1OC	-86*	?	.	-26%	?	.
